We go through 15 compounds from PubChem BioAssay AID2634 (National Center for Advancing Translational Sciences (NCATS), 2010).

Records with an inconclusive call do not appear. Unmarked numbers belong to inactive results. The source made the active and inactive calls.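 Rule for the calls: active = compounds whose potency, the dose giving half inhibition, is below 20 µM; inconclusive = compounds meeting neither the active nor the inactive rule; inactive = potency over 20 µM or below 50% inhibition when unfitted.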

Integrin alpha-IIb (Homo sapiens), sequence (P08514 whole entry, looked up): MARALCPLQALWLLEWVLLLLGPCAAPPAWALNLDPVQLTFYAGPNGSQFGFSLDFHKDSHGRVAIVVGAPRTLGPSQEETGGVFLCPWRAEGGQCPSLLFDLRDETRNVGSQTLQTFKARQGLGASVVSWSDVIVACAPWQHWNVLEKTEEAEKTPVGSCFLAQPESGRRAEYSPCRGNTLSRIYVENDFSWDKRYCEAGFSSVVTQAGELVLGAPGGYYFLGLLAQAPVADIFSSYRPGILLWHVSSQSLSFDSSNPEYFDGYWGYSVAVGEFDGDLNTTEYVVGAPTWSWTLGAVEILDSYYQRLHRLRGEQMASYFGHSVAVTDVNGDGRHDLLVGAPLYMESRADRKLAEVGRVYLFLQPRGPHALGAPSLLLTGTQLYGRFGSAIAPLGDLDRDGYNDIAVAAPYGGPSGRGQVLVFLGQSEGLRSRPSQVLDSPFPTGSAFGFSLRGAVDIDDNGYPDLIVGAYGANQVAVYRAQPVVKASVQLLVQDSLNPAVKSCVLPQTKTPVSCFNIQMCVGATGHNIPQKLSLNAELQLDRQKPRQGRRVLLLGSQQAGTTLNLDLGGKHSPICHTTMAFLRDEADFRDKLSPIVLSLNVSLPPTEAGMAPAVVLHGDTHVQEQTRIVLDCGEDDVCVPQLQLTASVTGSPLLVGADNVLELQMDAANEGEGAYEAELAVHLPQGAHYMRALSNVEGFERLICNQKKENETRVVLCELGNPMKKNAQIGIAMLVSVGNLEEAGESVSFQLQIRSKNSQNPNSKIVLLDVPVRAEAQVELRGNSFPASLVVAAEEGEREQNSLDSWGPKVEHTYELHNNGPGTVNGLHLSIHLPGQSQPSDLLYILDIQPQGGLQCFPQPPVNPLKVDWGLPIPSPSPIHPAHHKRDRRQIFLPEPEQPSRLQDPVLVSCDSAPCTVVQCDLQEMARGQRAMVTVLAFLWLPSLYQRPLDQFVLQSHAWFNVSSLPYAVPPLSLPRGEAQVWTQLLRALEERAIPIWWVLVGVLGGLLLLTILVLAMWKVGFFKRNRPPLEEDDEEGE

This assay concerns the target Integrin alpha-IIb (Homo sapiens) (UniProt P08514). The experiment in a line: Platelet Adhesion Secondary Assay for Inhibitors of Platelet Integrin alphallb-beta3. The conditions noted are these: human platelet adhesion to fibrinogen, calcein fluorescence; inhibition: at 30 µM, hits give high values. The text has this:
NIH Molecular Libraries Probe Production Network [MLPCN] NIH Chemical Genomics Center [NCGC] MLPCN Grant: 1 R03 MH083257-01 Assay Provider: Barry Coller, Rockefeller University NCGC Assay Overview: The alphaIIbbeta3 receptor plays a vital role in hemostasis and thrombosis, where receptor deficiency causes the hemorrhagic disorder, Glanzmann thrombasthenia, and uncontrolled receptor activation causes thrombosis and blood vessel occlusion. Small molecule inhibitors of alphaIIbbeta3, tirofiban and eptifibatide, have undesirable side effects thought to arise from conformational changes in alphaIIbbeta3. These changes transiently activate the receptor to cause spontaneous platelet aggregation and thrombus formation. […] This secondary assay measures the binding of human plates to fibrinogen, an extracellular matrix protein (Blue et al., 2008). Platelets were loaded with a fluorescent dye, calcein, and added to fibrinogen-coated plates. Following incubation, unbound platelets were removed by washing and bound platelets were detected by measuring fluorescence intensity. Inhibitors of alphaIIbbeta3 block platelet binding to fibrinogen and result in a decrease in fluorescence intensity.
NCGC Assay Protocol Summary: Human fibrinogen (50 ug/mL) in Tris/saline (100 mM NaCl, 50 mM Tris/HCl, pH 7.4; American Diagnostica, Stamford, CT) was added to black, clear-bottom, untreated polystyrene, nonsterile 384-well microtiter plate wells (Corning no. 3711; Acton, MA) using a peristaltic microplate dispenser (WellMate; Matrix, Hudson, NH). After incubating at 22 C for 1 hour, plates were washed 4 times with Tris/saline using an automated plate washer (ELX405; Bio-Tek, Winooski, VT), and wells were then blocked with HBMT (138 mM NaCl, 12 mM NaHCO3, 10 mM HEPES, 2.7 mM KCl, 0.4 mM NaH2PO4, 0.1% glucose, 0.35% BSA, pH 7.4) for at least 1 hour. After 2 additional washes, 15 uL HBMT was allowed to remain in each well. Compounds were added to the wells with a liquid handling robot (MiniTrak V; PerkinElmer, Wellesley, MA) using a pin tool (VP Scientific, San Diego, CA) that added 0.1 uL compound in DMSO. Fifteen microliters 5E11/L calcein-labeled platelets were then added (2.5E11/L final concentration). After 1 hour of adhesion, wells were washed 4 times with HBMT-CaCl2/MgCl2 and the plates were read by an Envision (Perkin Elmer) to detect calcein fluorescence (490 nm excitation and 515 nm emission). Positive controls consisted of wells containing platelets without compounds. Negative controls were wells containing platelets and known inhibitors of alphaIIbbeta3, including mAbs 7E3 and 10E5, and EDTA. Reference Blue R, Murcia M, Karan C, Jirouskova M, and Coller BS. Application of high-throughput screening to identify a novel alphaIIb-specific small- molecule inhibitor of alphaIIbbeta3-mediated platelet interaction with fibrinogen. Blood. 2008, 111(3):1248-56
For `C[C@H](N)C(=O)Nc1cccc(-c2nn3c(=O)cc(N4CCNCC4)nc3s2)c1`, the Potency is 8200 nM (active).

Regarding `O=C(O)c1cccc(-c2cccc(-c3nn4c(=O)cc(N5CCNCC5)nc4s3)c2)c1`, the Potency is 460 nM (active).

As usually defined, the inhibition is the change of the read-out against control, counted positive when it falls. As for `O=C(Nc1cccc(-c2nn3c(=O)cc(N4CCNCC4)nc3s2)c1)c1ccon1`, the inhibition was 32%.

Take `NCC(=O)Nc1cccc(-c2nn3c(=O)cc(N4CCNCC4)nc3s2)c1`: the Potency is 1100 nM (active).

On to `NC(=O)c1ccc(-c2cccc(-c3nn4c(=O)cc(N5CCNCC5)nc4s3)c2)cc1`, for which the Potency was 855 nM (active).

For `CC(C)(C)c1nn2c(=O)cc(N3CCNCC3)nc2s1`, the inhibition is 21%.

Turning to `CCc1nn2c(=O)cc(-c3ccncc3)nc2s1`, the inhibition was 25%.

Turning to `O=C(O)c1ccc(-c2nn3c(=O)cc(N4CCNCC4)nc3s2)cc1`, the inhibition is 48%.

For the compound `CNCC(=O)Nc1cccc(-c2nn3c(=O)cc(N4CCNCC4)nc3s2)c1`, the inhibition was 24%.

For the compound `CCc1nn2c(=O)cc(N3C(C)CNCC3C)nc2s1` (stereo not given), the inhibition was 27%.

Take `Cc1noc(C)c1-c1cccc(-c2nn3c(=O)cc(N4CCNCC4)nc3s2)c1`: the inhibition was 26%.

Regarding `O=C(O)c1cc(-c2cccc(-c3nn4c(=O)cc(N5CCNCC5)nc4s3)c2)cs1`, the Potency was 2400 nM (active).

Turning to `Nc1ncc(-c2cccc(-c3nn4c(=O)cc(N5CCNCC5)nc4s3)c2)cn1`, the Potency was 3500 nM (active).

Turning to `COCc1nn2c(=O)cc(N3CCNCC3)nc2s1`, the inhibition is 18%.

On to `CCc1nn2c(=O)cc(NC3CNC3)nc2s1`, for which the inhibition was 23%.
